PubChem BioAssay (EPA / NIEHS)
Active and inactive are the calls of the source. The calls were made as follows: active = hit-call score of the fitted dose curve at least 0.9, where 1 is the maximum; inactive = score below 0.9.

Key:
Conditions in all cases: mRNA level, 48 h; actives raise or lower the signal
[1] = read-out: ABC Transporter (ABCB1), ABCB1 (gene 5243); assay: LTEA_HepaRG_ABCB1: Life Technologies and Expression Analysis (LTEA) Assay for ABC Transporter (ABCB1) using HepaRG (AID 2283460)
Procedure, shortened: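 Human liver HepaRG line treated 48 h with up to 100 uM compound (eight half-log points, 0.5% DMSO); ABCB1 mRNA change fitted bidirectionally against DMSO controls.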

[2] = read-out: growth arrest and DNA damage 45 (GADD45B), GADD45B (gene 4616); assay: LTEA_HepaRG_GADD45B: Life Technologies and Expression Analysis (LTEA) Assay for growth arrest and DNA damage 45 (GADD45B) using HepaRG (AID 2283461)
Procedure, shortened: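 Values are bidirectional concentration-response fits against 0.5% DMSO controls. Underlying data: qRT-PCR mRNA levels in human HepaRG liver cells treated 48 h in serum-free induction medium, eight concentrations topping at 100 uM.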

[3] = read-out: ABC Transporter (ABCC3), ABCC3 (gene 8714); assay: LTEA_HepaRG_ABCC3: Life Technologies and Expression Analysis (LTEA) Assay for ABC Transporter (ABCC3) using HepaRG (AID 2283462)
Procedure, shortened: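 Differentiated HepaRG liver cells receive test chemicals at eight concentrations (max 100 uM) for 48 h. Expression of ABCC3 is quantified by qRT-PCR against ACTB, GAPDH and POLR2A, and activity is fitted in both directions against the DMSO control.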

[4] = read-out: ABC Transporter (ABCC2), ABCC2 (gene 1244); assay: LTEA_HepaRG_ABCC2: Life Technologies and Expression Analysis (LTEA) Assay for ABC Transporter (ABCC2) using HepaRG (AID 2283464)
Procedure, shortened: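 Gene expression of ABCC2 was determined by qRT-PCR in HepaRG cells exposed 48 h to chemicals (highest 100 uM, half-log dilutions). Activity was fitted in both directions relative to 0.5% DMSO vehicle.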

[5] = read-out: Broad substrate specificity ATP-binding cassette transporter ABCG2 (Homo sapiens) (UniProt Q9UNQ0); assay: LTEA_HepaRG_ABCG2: Life Technologies and Expression Analysis (LTEA) Assay for ABC Transporter (ABCG2) using HepaRG (AID 2283465)
Procedure, shortened: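 Gene expression of ABCG2 in HepaRG liver cells is quantified by qRT-PCR following 48 h exposure across an eight-point series topping at 100 uM. Values come from bidirectional fitting relative to DMSO vehicle.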

[6] = read-out: ATP-citrate lyase (ACLY), ACLY (gene 47); assay: LTEA_HepaRG_ACLY: Life Technologies and Expression Analysis (LTEA) Assay for ATP-citrate lyase (ACLY) using HepaRG (AID 2283466)
Procedure, shortened: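 ACLY expression changes in human HepaRG liver cells are quantified by qRT-PCR after 48 h exposure to test chemicals (maximum 100 uM, half-log steps). Values are fitted in both directions relative to 0.5% DMSO vehicle.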

[7] = read-out: Peroxisomal acyl-coenzyme A oxidase 1 (ACOX1) gene, ACOX1 (gene 51); assay: LTEA_HepaRG_ACOX1: Life Technologies and Expression Analysis (LTEA) Assay for Peroxisomal acyl-coenzyme A oxidase 1 (ACOX1) gene using HepaRG (AID 2283467)
Procedure, shortened: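 Human HepaRG hepatic cultures, 48 h treatment with test chemicals up to 100 uM. ACOX1 expression read by qRT-PCR relative to 0.5% DMSO vehicle.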

[8] = read-out: Alkaline Phosphatase, Placental (ALPP) gene, ALPP (gene 250); assay: LTEA_HepaRG_ALPP: Life Technologies and Expression Analysis (LTEA) Assay for Alkaline Phosphatase, Placental (ALPP) gene using HepaRG (AID 2283468);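 as to AC50: ALPP transcript by TaqMan qRT-PCR normalized to ACTB GAPDH and POLR2A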
Procedure, shortened: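 Expression of ALPP was quantified by qRT-PCR against three housekeeping genes in human HepaRG cultures treated for 48 h with an eight-point concentration series up to 100 uM. Activity in either direction was fitted relative to 0.5% DMSO.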

[9] = read-out: Bcl-2 (BAD) gene, BAD (gene 572); assay: LTEA_HepaRG_BAD: Life Technologies and Expression Analysis (LTEA) Assay for Bcl-2 (BAD) gene using HepaRG (AID 2283469)
Procedure, shortened: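 Activity values reflect up- or down-regulation of BAD mRNA in human HepaRG hepatic cells treated 48 h in serum-free medium, with eight-point half-log dosing capped at 100 uM and 0.5% DMSO vehicle.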

Measured: AC50

Broad substrate specificity ATP-binding cassette transporter ABCG2 (Homo sapiens), sequence (Q9UNQ0 whole entry, looked up): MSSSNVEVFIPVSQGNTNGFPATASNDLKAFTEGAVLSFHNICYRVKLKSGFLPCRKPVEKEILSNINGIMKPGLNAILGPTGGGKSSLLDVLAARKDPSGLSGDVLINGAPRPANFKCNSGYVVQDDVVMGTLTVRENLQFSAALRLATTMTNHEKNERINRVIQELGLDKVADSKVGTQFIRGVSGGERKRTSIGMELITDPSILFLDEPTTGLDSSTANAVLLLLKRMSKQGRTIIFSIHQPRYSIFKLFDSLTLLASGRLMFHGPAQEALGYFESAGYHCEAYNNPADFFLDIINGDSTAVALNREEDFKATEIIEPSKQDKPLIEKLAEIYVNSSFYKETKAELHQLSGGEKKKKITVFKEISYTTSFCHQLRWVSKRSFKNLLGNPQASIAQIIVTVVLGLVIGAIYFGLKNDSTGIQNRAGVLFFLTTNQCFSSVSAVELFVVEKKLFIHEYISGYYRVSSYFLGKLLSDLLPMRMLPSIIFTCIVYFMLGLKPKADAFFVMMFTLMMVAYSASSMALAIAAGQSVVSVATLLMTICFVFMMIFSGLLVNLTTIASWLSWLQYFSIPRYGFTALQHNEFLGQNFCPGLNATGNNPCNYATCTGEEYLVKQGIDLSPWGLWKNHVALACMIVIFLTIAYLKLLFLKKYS

CC(Cl)(Cl)C(=O)O
inactive: all assays above

Cc1ccc(N)cc1N
inactive: all assays above

O=P(Oc1ccccc1)(Oc1ccccc1)Oc1ccccc1
active: [1] 5.73 µM | [4] 8.94 µM | [5] 8.36 µM | [6] 71.6 µM
inactive: [2] | [3] | [7] | [9]

ClC1=C(Cl)C2(Cl)C3C(Cl)C(Cl)CC3C1(Cl)C2(Cl)Cl (centres undefined)
inactive: [2] | [3] | [7] | [9]
active: [1] 6.37 µM | [4] 8.61 µM | [5] 21.4 µM | [6] 85.9 µM | [8] 9.92 µM

CSC(C)(C)C=NO
not listed: [2]
inactive: all other assays above

CC(C)(C)OOC(C)(C)C
inactive: all assays above

COCCOCCO
inactive: all assays above

Cc1ccc([N+](=O)[O-])cc1C
inactive: all assays above

CCCN(CCC)c1c([N+](=O)[O-])cc(C(C)C)cc1[N+](=O)[O-]
active: [1] 50 µM | [3] 0.246 µM | [4] 18.3 µM | [5] 18.1 µM | [6] 0.129 µM
inactive: [2] | [7] | [8] | [9]

ClC(Cl)c1ccccc1
inactive: all assays above

Nc1ccc(Cl)cc1
inactive: all assays above

CCCCN(CCCC)SN(C)C(=O)Oc1cccc2c1OC(C)(C)C2
active: [1] 23.2 µM
inactive: all other assays above

CCOC(=O)c1ccccc1C(=O)OCC
inactive: all assays above

CCC(C)(C)c1ccc(O)cc1
inactive: all assays above

Nc1ccc2ccccc2c1
inactive: all assays above

Nc1cc2c3c(c1)C(c1ccccc1)=N[C@@H](NC(=O)c1cccnc1)C(=O)N3CC2
active: [1] 18.5 µM
inactive: all other assays above

CCOP(=S)(Oc1ccc([N+](=O)[O-])cc1)c1ccccc1 (centres undefined)
active: [1] 4.56 µM | [4] 24 µM | [5] 12.7 µM | [8] 50 µM
inactive: all other assays above

CCOc1ccc(C(C)(C)COCc2cccc(Oc3ccccc3)c2)cc1
active: [1] 8.69 µM | [4] 24.6 µM | [5] 2.64 µM
inactive: all other assays above

CC(C)(C)c1ccc(O)cc1
not listed: [1]
inactive: all other assays above

Cc1ccc(O)cc1C
not listed: [1]
inactive: all other assays above

c1ccc(OP(Oc2ccccc2)Oc2ccccc2)cc1
inactive: all assays above

O=C(O)C1C(C(=O)O)C2(Cl)C(Cl)=C(Cl)C1(Cl)C2(Cl)Cl (centres undefined)
inactive: all assays above
